Out of some 5,500 compounds screened, about 2,000 (36%) were called active. Not shown: some 18% with an inconclusive outcome. Cut-off read from the data, not from the text of the source: active = normalized growth mostly below about 0.91 (no sharp cut-off); inconclusive = no clear call, values can overlap the other calls; inactive = mostly above about 0.92. The list shows a part of the results.
Test: chemical genetic growth profiling, strain panel (AID 1159580);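 note: tested at 20 µM; growth read once vehicle control cultures reached saturation at 30 °C; 1 = growth at the plate median or of vehicle wells; lower values mean less growth of the strain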
Conditions: growth OD

Measured: normalized growth

NS(=O)(=O)c1cc(C2(O)NC(=O)c3ccccc32)ccc1Cl (stereo unspecified)
inactive: S. cerevisiae deletion strains, locus YJR075W, strain HOC1, hits give low values 1.03 | S. cerevisiae deletion strains, locus YKL009W, strain mrt4, hits give low values 1.01 | S. cerevisiae deletion strains, locus YKL068W, hits give low values 1.01 | S. cerevisiae deletion strains, locus YKL085W, strain MDH1 (second series), hits give low values 1.01 | S. cerevisiae deletion strains, locus YKL085W, strain MDH1, hits give low values 1.01 | S. cerevisiae deletion strains, locus YKL160W, strain elf1, hits give low values 0.991 | S. cerevisiae deletion strains, locus YKL190W, strain CNB1, hits give low values 1.01 | S. cerevisiae deletion strains, locus YKR001C, strain vps1, hits give low values 1.02 | S. cerevisiae deletion strains, locus YKR026C, strain gcn3, hits give low values 0.978 | S. cerevisiae deletion strains, locus YKR091W, strain srl3, hits give low values 0.987 | S. cerevisiae deletion strains, locus YLL001W, strain dnm1, hits give low values 0.972 | S. cerevisiae deletion strains, locus YLL026W, hits give low values 0.988 | S. cerevisiae deletion strains, locus YLL041C, strain sdh2, hits give low values 0.981 | S. cerevisiae deletion strains, locus YLR027C, strain aat2, hits give low values 0.994 | S. cerevisiae deletion strains, locus YLR039C, strain RIC1, hits give low values 1.01 | S. cerevisiae deletion strains, locus YLR058C, strain SHM2, hits give low values 1.03 | S. cerevisiae deletion strains, locus YLR102C, strain apc9, hits give low values 1.01 | S. cerevisiae deletion strains, locus YLR113W, strain HOG1, hits give low values 0.969 | S. cerevisiae deletion strains, locus YLR221C, strain rsa3, hits give low values 0.981 | S. cerevisiae deletion strains, locus YLR258W, strain gsy2, hits give low values 0.999 | S. cerevisiae deletion strains, locus YLR262C, strain YPT6 (second series), hits give low values 1.01 | S. cerevisiae deletion strains, locus YLR262C, strain YPT6, hits give low values 1.04 | S. cerevisiae deletion strains, locus YLR268W, strain sec22, hits give low values 1.03 | S. cerevisiae deletion strains, locus YLR320W, strain mms22, hits give low values 0.976 | S. cerevisiae deletion strains, locus YLR330W, strain CHS5, hits give low values 1.02 | S. cerevisiae deletion strains, locus YLR342W, strain FKS1 (second series), hits give low values 1.01 | S. cerevisiae deletion strains, locus YLR342W, strain FKS1, hits give low values 0.987 | S. cerevisiae deletion strains, locus YLR357W, strain rsc2, hits give low values 1 | S. cerevisiae deletion strains, locus YLR370C, strain arc18, hits give low values 0.986 | S. cerevisiae deletion strains, locus YLR371W, strain rom2, hits give low values 1.02 | S. cerevisiae deletion strains, locus YLR384C, strain iki3, hits give low values 0.987 | S. cerevisiae deletion strains, locus YLR418C, strain cdc73, hits give low values 1.03 | S. cerevisiae deletion strains, locus YML016C, strain PPZ1, hits give low values 1.01 | S. cerevisiae deletion strains, locus YML032C, strain rad52, hits give low values 1.02 | S. cerevisiae deletion strains, locus YML120C, strain ndi1, hits give low values 0.983 | S. cerevisiae deletion strains, locus YML124C, strain tub3, hits give low values 1.02 | S. cerevisiae deletion strains, locus YMR058W, strain fet3, hits give low values 1.01 | S. cerevisiae deletion strains, locus YMR078C, strain ctf18, hits give low values 1.02 | S. cerevisiae deletion strains, locus YMR125W, strain sto1, hits give low values 1.01 | S. cerevisiae deletion strains, locus YMR129W, hits give low values 0.985 | S. cerevisiae deletion strains, locus YMR205C, strain PFK2, hits give low values 0.99 | S. cerevisiae deletion strains, locus YMR223W, strain ubp8, hits give low values 1.02 | S. cerevisiae deletion strains, locus YMR231W, strain pep5, hits give low values 0.994 | S. cerevisiae deletion strains, locus YMR263W, strain SAP30, hits give low values 1.01 | S. cerevisiae deletion strains, locus YMR307W, strain GAS1, hits give low values 0.984 | S. cerevisiae deletion strains, locus YNL067W, strain RPL9B, hits give low values 1.02 | S. cerevisiae deletion strains, locus YNL071W, strain lat1, hits give low values 0.989 | S. cerevisiae deletion strains, locus YNL153C, strain GIM3, hits give low values 1.02 | S. cerevisiae deletion strains, locus YNL183C, strain NPR1, hits give low values 0.948 | S. cerevisiae deletion strains, locus YNL209W, strain ssb2, hits give low values 0.997 | S. cerevisiae deletion strains, locus YNL233W, strain BNI4, hits give low values 1.02 | S. cerevisiae deletion strains, locus YNL248C, strain rpa49, hits give low values 1.02 | S. cerevisiae deletion strains, locus YNL250W, strain rad50, hits give low values 0.992 | S. cerevisiae deletion strains, locus YNL271C, strain bni1, hits give low values 1.02 | S. cerevisiae deletion strains, locus YNL298W, strain CLA4, hits give low values 1.03 | S. cerevisiae deletion strains, locus YNL307C, strain MCK1, hits give low values 1.02 | S. cerevisiae deletion strains, locus YNL322C, strain KRE1 (second series), hits give low values 0.983 | S. cerevisiae deletion strains, locus YNL322C, strain KRE1, hits give low values 1 | S. cerevisiae deletion strains, locus YNR049C, strain mso1, hits give low values 0.997 | S. cerevisiae deletion strains, locus YNR052C, strain pop2, hits give low values 1.01 | S. cerevisiae deletion strains, locus YOL006C, strain TOP1, hits give low values 1.1 | S. cerevisiae deletion strains, locus YOL012C, strain htz1 1.12 | S. cerevisiae deletion strains, locus YOL147C, strain pex11, hits give low values 1.01 | S. cerevisiae deletion strains, locus YOR001W, strain rrp6, hits give low values 0.987 | S. cerevisiae deletion strains, locus YOR061W, strain CKA2, hits give low values 1.01 | S. cerevisiae deletion strains, locus YOR069W, strain VPS5, hits give low values 1.01 | S. cerevisiae deletion strains, locus YOR070C, strain gyp1, hits give low values 0.991 | S. cerevisiae deletion strains, locus YOR080W, strain dia2, hits give low values 0.976 | S. cerevisiae deletion strains, locus YOR083W, strain WHI5, hits give low values 0.98 | S. cerevisiae deletion strains, locus YOR106W, strain vam3, hits give low values 1.01 | S. cerevisiae deletion strains, locus YOR136W, strain idh2, hits give low values 1.03 | S. cerevisiae deletion strains, locus YOR144C, strain elg1, hits give low values 1.02 | S. cerevisiae deletion strains, locus YOR184W, strain ser1, hits give low values 1.03 | S. cerevisiae deletion strains, locus YOR231W, strain MKK1, hits give low values 0.976 | S. cerevisiae deletion strains, locus YOR265W, strain rbl2, hits give low values 0.993 | S. cerevisiae deletion strains, locus YOR270C, strain vph1, hits give low values 1.01 | S. cerevisiae deletion strains, locus YOR290C, strain snf2, hits give low values 0.986 | S. cerevisiae deletion strains, locus YOR316C, strain cot1, hits give low values 1.02 | S. cerevisiae deletion strains, locus YPL051W, strain arl3, hits give low values 0.981 | S. cerevisiae deletion strains, locus YPL055C, strain LGE1, hits give low values 1.02 | S. cerevisiae deletion strains, locus YPL078C, strain atp4, hits give low values 0.984 | S. cerevisiae deletion strains, locus YPL106C, strain sse1, hits give low values 0.948 | S. cerevisiae deletion strains, locus YPL240C, strain hsp82, hits give low values 0.99 | S. cerevisiae deletion strains, locus YPL241C, strain CIN2, hits give low values 1.01 | S. cerevisiae deletion strains, locus YPL256C, strain CLN2, hits give low values 0.96 | S. cerevisiae deletion strains, locus YPR119W, strain clb2, hits give low values 1.01 | S. cerevisiae deletion strains, locus YPR141C, strain kar3, hits give low values 1.03 | S. cerevisiae deletion strains, locus YPR163C, strain tif3, hits give low values 1.01 | S. cerevisiae deletion strains, locus YPR167C, strain met16, hits give low values 1.02 | S. cerevisiae deletion strains, strain wtn01, hits give low values 1.04 | S. cerevisiae strains, strain wild type, hits give low values 1.01

Reference: PubChem BioAssay AID1159580 (chemical genetic matrix, 2015)
